Data on 16 molecules can be found in PubChem BioAssay (NCI).

Molecules are shown by their SMILES. The panel holds about 83,000 compounds, 20% with a hit somewhere; the sample as a whole holds those more often.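 The test compound was applied at a single concentration to cells in 96-well plates for 48 hours, and percent growth was recorded.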 Values without a mark were called inactive. The source made the active and inactive calls. The calls were made as follows: active = growth percent below 10; inactive = the rest.

What all share (assay): NCI-60 one-dose screen, 48 h (100 = growth as untreated, 0 = no growth, -100 = all killed)
Holding throughout (details): 10 µM unless noted

Experiment [1] deals with T-47D breast.
The test system of experiment [2] is BT-549 breast.
Experiment [3] concerns MDA-MB-435 melanoma.
The subject of experiment [4] is SW-620 colon.
Experiment [5] relates to MCF7 breast.
Experiment [6] has as its system HCT-116 colon.
For experiment [7], the system named is HCC-2998 colon.
Experiment [8] relates to KM12 colon.

For the molecule `CC1(c2ccccc2O)NN=C(/N=C/c2cccc([N+](=O)[O-])c2)N1C(Cc1c[nH]c2ccccc12)C(=O)O` (stereo not drawn), the growth in experiment [1] is 91.1%; in experiment [2], 97.5%; in experiment [3], 106%; in experiment [4], 94.9%; in experiment [5], 77.3%; in experiment [6], 87%. In addition, the values for the growth in experiment [7] and in experiment [8] were 97.8% and 96.4%, respectively.
As for `O=C1N[C@@H]2NC(=[N+]3CCOCC3)N[C@@H]2N1`, the growth in experiment [1] was 101%; in experiment [2] it was 110%; in experiment [3] it was 105%; in experiment [4] it was 98.8%; in experiment [5], 95.9%; in experiment [6] it was 104%. Also, the results for the growth in experiment [7] and in experiment [8] were 108% and 107%, respectively.
Take `c1cnc2[nH]cc(-c3csc(-c4cn(CCCN5CCOCC5)c5ccccc45)n3)c2c1`: the growth in experiment [1] was 27.1%; in experiment [2], 50.3%; in experiment [3], 6.18% (active); in experiment [4], 39.5%; in experiment [5], 28.6%; in experiment [6], 29.8%. The growth in experiment [7] is 58.6%; in experiment [8], 28.1%.
As for `COc1cccc(NC(=O)Cn2cc(CN3CCN(c4ccnc5cc(Cl)ccc45)CC3)nn2)c1`, the growth was 70.7% in experiment [1]; 77.2% in experiment [2]; 96.7% in experiment [3]; 88.8% in experiment [4]; 86.7% in experiment [5]; 97% in experiment [6]. Also, the growth in experiment [7] was 93%; in experiment [8], 78.4%.
Take `CC1=NN(c2nc(SCC(=O)Nc3nc4ccc(C)cc4s3)nc(-c3ccccc3)c2C#N)C(=O)C1`: the growth was 91.3% in experiment [1]; 95.5% in experiment [2]; 103% in experiment [3]; 102% in experiment [4]; 96.8% in experiment [5]; 101% in experiment [6]. The growth was 104% in experiment [7] and 101% in experiment [8].
`CN1CCN(C(=O)c2ccc(NC(=O)Nc3ccc(-c4nc(N5CCOCC5)c5cccn5n4)cc3)cc2)CC1`: the growth in experiment [1] was -34.3% (active); in experiment [2], -9.61% (active); in experiment [3] it was 0.865% (active); in experiment [4], 11%; in experiment [5], 5.32% (active); in experiment [6], 7.02% (active). The values for the growth in experiment [7] and in experiment [8] were 5.54% (active) and 9.01% (active), respectively.
Take `CC1(C)CC[C@]2(C(=O)O)CC[C@]3(C)C(=CC[C@@H]4[C@@]5(C)C/C(=C/O)C(=O)C(C)(C)[C@@H]5CC[C@]43C)[C@@H]2C1`: the growth was 61.9% in experiment [1]; 88.6% in experiment [2]; 69.7% in experiment [3]; 12% in experiment [4]; 29.5% in experiment [5]; 12.7% in experiment [6]. For the same molecule, the values for the growth in experiment [7] and in experiment [8] were 50.5% and 15.7%, respectively.
Turning to `Cc1ccc(CNc2ccc(Cl)cc2NCc2ccc(C)c(O)c2)cc1O`, the growth in experiment [1] is 11.3%; in experiment [2] it was 39.9%; in experiment [3], 30.9%; in experiment [4] it was 25.9%; in experiment [5], 9.21% (active); in experiment [6] it was 24.4%. The growth in experiment [7] is 22.7%; in experiment [8], -1.46% (active).
`CCN(CC)c1ccc(/C=C/C(=O)c2ccc(Nc3nc(Nc4ccccc4)nc(Nc4ccccc4)n3)cc2)cc1`: the growth in experiment [1] is 12.3%; in experiment [2], 52.1%; in experiment [3] it was 51.4%; in experiment [4] it was 70.3%; in experiment [5] it was 29.2%; in experiment [6] it was 50.2%. For the same molecule, the results for the growth in experiment [7] and in experiment [8] were 66.5% and 45.4%, respectively.
As for `O=C(NCc1ccccc1)Nc1ccccc1CNc1nc(Nc2ccc(OCCN3CCCC3)cc2)ncc1Cl`, the growth in experiment [1] was 104%; in experiment [2], 96.3%; in experiment [3], 82.9%; in experiment [4], 77.1%; in experiment [5] it was 65.9%; in experiment [6] it was 95.5%. Further, the results for the growth in experiment [7] and in experiment [8] were 96.9% and 94.2%, respectively.
Take `COc1ccc(-c2ccc3cnc4sc(-c5ccc(OC)cc5)nc4c3n2)cc1`: the growth in experiment [1] is 76.3%; in experiment [2] it was 108%; in experiment [3] it was 101%; in experiment [4], 112%; in experiment [5], 78%; in experiment [6], 94.5%. The growth was 93.1% in experiment [7] and 89.1% in experiment [8].
With `N=C(N)c1ccc(-c2ccc(-c3cc(Cl)cc(Cl)c3)o2)o1`, the growth in experiment [1] is -58.3% (active); in experiment [2], 88.8%; in experiment [3] it was -92.8% (active); in experiment [4], -87.4% (active); in experiment [5], -77.6% (active); in experiment [6] it was -69.4% (active). In addition, the growth in experiment [7] is -77.8% (active); in experiment [8], -78.9% (active).
`C=CCn1c(SCC(=O)Nc2ccc(C(=O)/C=C/c3cc4cc(OC)ccc4nc3Cl)cc2)nnc1-c1ccc(Br)cc1`: the growth is 77.7% in experiment [1]; 79.3% in experiment [2]; 91.1% in experiment [3]; 92% in experiment [4]; 29.6% in experiment [5]; -44% (active) in experiment [6]. Moreover, the growth in experiment [7] was 95.1%; in experiment [8], 84.7%.
On to `COc1ccc(/C=C2\COc3ccc(O)c(O)c3C2=O)cc1`, for which the growth in experiment [1] was 6.94% (active); in experiment [2] it was -6.78% (active); in experiment [3], 11%; in experiment [4], 6.34% (active); in experiment [5], 19%; in experiment [6] it was 10.8%. Moreover, the growth is 50.7% in experiment [7] and 8.91% (active) in experiment [8].
In the case of `Cc1nc2ncnc(Cl)c2[nH]1`, the growth in experiment [1] was 95.7%; in experiment [2], 105%; in experiment [3], 105%; in experiment [4] it was 103%; in experiment [5], 91.3%; in experiment [6] it was 84.3%. Besides, the growth was 98.6% in experiment [7] and 102% in experiment [8].
For `COc1ccc(/C=N/C2=C(C#N)C(c3cccc(Cl)c3)c3c(ccc4ccccc34)O2)cc1` (stereo not drawn), the growth in experiment [1] was 36.7%; in experiment [2], 29.3%; in experiment [3], -36% (active); in experiment [4] it was 23.7%; in experiment [5], 11.1%; in experiment [6], 21.8%. In addition, the growth is 65.4% in experiment [7] and 24.9% in experiment [8].
